Screens deposited in PubChem BioAssay by University of Kansas High Throughput Screening Laboratory.
In the library only some 3.5% were active in any assay of this set; here they are far more common.
mHTT CaM bind: inhibitors of human mutant huntingtin-calmodulin interaction; AlphaScreen His-mHTT/GST-CaM binding, luminescence; inhibition, % at 15 µM; hit rate 3.6% among 190,000; AID 1671202
Target sequence (P42858 whole entry, looked up, change not shown): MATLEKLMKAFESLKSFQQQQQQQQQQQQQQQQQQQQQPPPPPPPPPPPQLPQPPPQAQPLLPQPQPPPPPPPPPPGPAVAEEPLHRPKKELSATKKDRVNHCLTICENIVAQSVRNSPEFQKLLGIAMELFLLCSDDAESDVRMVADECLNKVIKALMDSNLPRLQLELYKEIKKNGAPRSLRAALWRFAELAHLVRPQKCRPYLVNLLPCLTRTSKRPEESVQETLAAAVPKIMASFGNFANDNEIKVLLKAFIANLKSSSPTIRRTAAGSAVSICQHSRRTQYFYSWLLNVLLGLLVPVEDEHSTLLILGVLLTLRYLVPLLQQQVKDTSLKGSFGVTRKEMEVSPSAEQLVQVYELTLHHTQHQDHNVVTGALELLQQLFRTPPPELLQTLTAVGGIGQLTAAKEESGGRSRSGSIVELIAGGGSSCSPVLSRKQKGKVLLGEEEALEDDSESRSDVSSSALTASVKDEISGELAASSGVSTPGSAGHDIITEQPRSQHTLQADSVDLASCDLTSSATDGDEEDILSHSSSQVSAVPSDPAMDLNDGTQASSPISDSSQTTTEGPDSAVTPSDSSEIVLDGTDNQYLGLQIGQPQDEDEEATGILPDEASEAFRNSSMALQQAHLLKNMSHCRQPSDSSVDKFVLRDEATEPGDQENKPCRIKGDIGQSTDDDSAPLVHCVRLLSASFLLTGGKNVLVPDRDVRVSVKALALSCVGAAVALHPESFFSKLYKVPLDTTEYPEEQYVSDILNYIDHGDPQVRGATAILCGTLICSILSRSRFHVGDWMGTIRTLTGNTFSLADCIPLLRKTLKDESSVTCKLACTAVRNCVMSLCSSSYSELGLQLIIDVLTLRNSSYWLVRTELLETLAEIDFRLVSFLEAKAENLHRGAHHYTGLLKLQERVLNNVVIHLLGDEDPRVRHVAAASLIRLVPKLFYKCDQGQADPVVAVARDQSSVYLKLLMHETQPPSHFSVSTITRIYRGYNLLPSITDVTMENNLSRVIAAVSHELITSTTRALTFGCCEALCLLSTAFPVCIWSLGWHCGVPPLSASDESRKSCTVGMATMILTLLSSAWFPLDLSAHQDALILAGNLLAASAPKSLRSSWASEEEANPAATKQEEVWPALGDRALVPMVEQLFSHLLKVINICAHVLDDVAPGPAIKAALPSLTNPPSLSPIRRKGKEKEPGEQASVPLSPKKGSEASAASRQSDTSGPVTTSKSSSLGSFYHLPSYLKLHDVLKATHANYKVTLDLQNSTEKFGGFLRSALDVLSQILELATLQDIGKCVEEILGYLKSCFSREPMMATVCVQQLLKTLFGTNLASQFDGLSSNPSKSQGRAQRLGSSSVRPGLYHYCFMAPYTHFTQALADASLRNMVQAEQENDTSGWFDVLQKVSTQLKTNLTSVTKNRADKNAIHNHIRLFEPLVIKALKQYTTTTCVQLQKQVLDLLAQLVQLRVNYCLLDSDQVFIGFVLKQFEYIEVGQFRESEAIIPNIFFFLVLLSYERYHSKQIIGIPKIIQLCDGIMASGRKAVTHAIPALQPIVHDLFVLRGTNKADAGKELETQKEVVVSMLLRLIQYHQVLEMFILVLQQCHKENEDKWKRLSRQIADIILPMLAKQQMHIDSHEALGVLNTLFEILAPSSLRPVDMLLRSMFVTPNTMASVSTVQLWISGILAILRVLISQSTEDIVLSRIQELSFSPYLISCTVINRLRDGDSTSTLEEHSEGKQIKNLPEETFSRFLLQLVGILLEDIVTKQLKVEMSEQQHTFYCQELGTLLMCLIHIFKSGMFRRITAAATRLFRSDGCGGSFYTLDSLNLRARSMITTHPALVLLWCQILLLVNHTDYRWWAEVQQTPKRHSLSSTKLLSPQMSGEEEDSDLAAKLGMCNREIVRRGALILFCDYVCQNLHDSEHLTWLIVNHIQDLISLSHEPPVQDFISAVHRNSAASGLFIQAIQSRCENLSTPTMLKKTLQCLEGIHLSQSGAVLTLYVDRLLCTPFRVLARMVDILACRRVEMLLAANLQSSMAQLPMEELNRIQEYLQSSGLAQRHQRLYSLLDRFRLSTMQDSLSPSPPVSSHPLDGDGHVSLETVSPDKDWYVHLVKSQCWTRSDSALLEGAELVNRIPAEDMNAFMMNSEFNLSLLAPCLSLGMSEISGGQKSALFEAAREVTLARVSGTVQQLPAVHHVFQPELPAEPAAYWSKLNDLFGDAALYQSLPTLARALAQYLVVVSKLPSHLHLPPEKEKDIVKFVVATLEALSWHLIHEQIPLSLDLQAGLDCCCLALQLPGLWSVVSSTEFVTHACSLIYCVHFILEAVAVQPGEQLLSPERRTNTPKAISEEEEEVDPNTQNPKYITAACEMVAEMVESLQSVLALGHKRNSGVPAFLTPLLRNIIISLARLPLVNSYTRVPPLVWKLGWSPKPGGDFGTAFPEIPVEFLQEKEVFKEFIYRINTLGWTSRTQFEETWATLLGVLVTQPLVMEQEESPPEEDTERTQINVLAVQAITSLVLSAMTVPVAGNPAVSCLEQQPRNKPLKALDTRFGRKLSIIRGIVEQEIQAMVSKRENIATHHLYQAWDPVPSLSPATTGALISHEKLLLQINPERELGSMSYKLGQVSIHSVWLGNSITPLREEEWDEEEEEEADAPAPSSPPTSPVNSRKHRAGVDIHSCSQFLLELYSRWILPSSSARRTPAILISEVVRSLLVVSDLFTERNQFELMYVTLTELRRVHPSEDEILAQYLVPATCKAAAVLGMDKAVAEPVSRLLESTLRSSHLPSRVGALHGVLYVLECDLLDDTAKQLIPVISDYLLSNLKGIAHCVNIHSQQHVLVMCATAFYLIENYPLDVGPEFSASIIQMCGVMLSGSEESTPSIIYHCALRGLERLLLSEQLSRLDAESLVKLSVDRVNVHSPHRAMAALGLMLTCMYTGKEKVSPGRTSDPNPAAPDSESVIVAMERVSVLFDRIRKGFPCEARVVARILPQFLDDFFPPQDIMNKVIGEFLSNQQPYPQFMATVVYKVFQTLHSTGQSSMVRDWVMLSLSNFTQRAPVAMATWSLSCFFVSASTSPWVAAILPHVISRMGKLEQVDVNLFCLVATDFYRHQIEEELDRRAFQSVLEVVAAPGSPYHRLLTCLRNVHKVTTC
Pf apPOL block: Pf-apPOL DNA polymerase inhibition. Recombinant Pf-apPOL, molecular beacon fluorescence, 1.5 h. inhibition, % at 10 µM. hit rate 0.25% among 210,000
Of the large screens only hits and unclear results are named; the others gave an inactive call; ! = not confirmed by another sample. No stated cut-off is given here; in the data, active means inhibition above about 50%; inactive means the rest.

Cc1cc(Cl)ccc1NC(=O)C1CCc2sc(C(=O)N3CCOCC3)cc2C1 (stereo not given)	none
CC(=O)N1CCCC1c1nc2cc(-c3ccc(N(C)C)cc3)ccc2o1 (stereo not given)	mHTT CaM bind 86
CCN(CC)Cc1c(O)ccc2c1OC(=Cc1c[nH]c3ccccc13)C2=O	mHTT CaM bind 72
CNC(=O)N1CC(C)Oc2ccc(Cl)cc21 (stereo not given)	none
COc1ccc(CNC2CC(=O)N(c3ccc(Br)cc3)C2=O)cc1 (stereo not given)	none
O=C1C(=Cc2cccc(Cl)c2)Oc2cc(OC(=O)C3CC3)ccc21	none
COCCCN1COc2ccc3c(=O)c(Oc4ccc(C(=O)OC)cc4)c(C)oc3c2C1	none
C=CCn1c(C(=O)NCc2ccccn2)cc2sc(C)cc21	mHTT CaM bind 56
O=C(CCCOc1ccc(Cl)cc1Cl)N1CCCCC1	none
COCCNC(=O)C1COc2ccc(NC(=O)C(C)(C)C)cc2C1 (stereo not given)	none
N#CC1=C(N)OC(c2ccccc2)=C(n2cncn2)C1c1ccc(Br)cc1 (stereo not given)	mHTT CaM bind 57
COc1ccc2oc(=Nc3ccccc3F)c(C(=O)NC(C)=O)cc2c1	Pf apPOL block 92
COc1ccccc1C1CCN(C(=O)CSCc2cccc3ccccc23)CC1	none (no result: mHTT CaM bind)
COc1ccc2oc(=Nc3ccc(C#N)cc3)c(C(=O)NC(C)=O)cc2c1	none
Cc1ccnc(Nc2nc(-c3ccc4c(c3)OCO4)cs2)c1	mHTT CaM bind 56
Cc1ccccc1COCc1nn(C)c2c1CN(C(=O)c1ccc(F)cc1)CC2	none
Nc1nc(Nc2ccccc2F)nc2cccc(F)c12	none
COc1ccc(OC)c(Nc2nc(C)nc3sc(C)cc23)c1	mHTT CaM bind 52.0
O=[N+]([O-])c1cccc(Nc2nc(-c3ccccn3)cs2)c1	none
O=c1cc[nH]c2cc(N3CCOCC3)c(F)cc12	Pf apPOL block 80
Cc1ccnc(Nc2nc(-c3cccnc3)cs2)c1	Pf apPOL block 72!
C=CCn1cnc2c1c(=O)n(CC1CC1)c(=O)n2-c1cccc(F)c1	none
CCCNc1nc(C)nc2c1c(C)nn2-c1ccc(C)cc1	none
Cc1ccnc(NS(=O)(=O)c2ccc(Cl)cc2)c1	none
CC(C)(C)C(=O)C=C1Nc2ccccc2SC1(O)CC(=O)C(C)(C)C (stereo not given)	mHTT CaM bind 51 (no result: Pf apPOL block)
CC1(c2ccc(Br)cc2)NC(=O)CS1 (stereo not given)	mHTT CaM bind 85
CCCNC(=O)C1CN(C(=O)C(C)C)CC1c1cccc(F)c1 (stereo not given)	none
O=[N+]([O-])c1ccccc1C1CC(c2ccccc2)=NN1 (stereo not given)	mHTT CaM bind 61
O=C1N(c2cccc(Cl)c2)c2ncccc2S(=O)(=O)N1Cc1ccccc1	none
COc1ccc(-c2nc3ccc(C)cn3c2NC(=O)C2CCCC2)cc1	mHTT CaM bind 51
Cc1cccc2sc(N(CCCN(C)C)C(=O)c3ccccc3Br)nc12	mHTT CaM bind 96
COCC(C)Nc1nc(C=Cc2ccccc2)c([N+](=O)[O-])c(N2CCOCC2)n1 (stereo not given)	none
Cc1ccc(N=Cc2cc3c(cc2[N+](=O)[O-])OCO3)cc1Br	mHTT CaM bind 69
O=C(Nc1nnc(C2CC(=O)N(c3ccccc3)C2)o1)c1ccccn1 (stereo not given)	mHTT CaM bind 100
O=C(c1cnn2c(-c3ccc(Cl)cc3)ccnc12)N1CCCC1	none
Cn1cc(-c2ccncc2)cc1C(=O)NCc1cccc(Br)c1	none
COc1cc(CNC(=O)C2CC(=O)N(c3cccc(NC(C)=O)c3)C2)cc(OC)c1OC (stereo not given)	none
COc1ccc2[nH]cc(CCN3CC(C(=O)Nc4cccc(C(F)(F)F)c4)CC3=O)c2c1 (stereo not given)	none
N#CC1=CN(c2ccccc2Br)c2ccc(F)cc2S1(=O)=O	none
COc1ccccc1CC(=O)N1CCN(c2ccccn2)CC1	none
COCc1ccc(-c2c(-c3ccccc3OC)sc3ccccc23)cc1	none
CSc1nnc2c(n1)OC(/C=C/c1ccco1)Nc1ccccc1-2 (stereo not given)	none
O=C(NC1CCCC1)C1c2ccccc2C(=O)N1Cc1ccccc1Cl (stereo not given)	mHTT CaM bind 53
O=C(O)C1CSC(c2cccc([N+](=O)[O-])c2)N1 (stereo not given)	none
COc1ccc(-c2ccc(CN3C(C(C)C)C(=O)N(Cc4cn(Cc5ccco5)nn4)CCS3(=O)=O)cc2)cn1 (stereo not given)	none
Cc1cc(C(=O)Nc2nc3ccc(S(C)(=O)=O)cc3s2)ccc1[N+](=O)[O-]	none
CNc1nccc(N2CCC(CC(=O)N3CCN(c4cccc(C)c4)CC3)CC2)n1	none
O=[N+]([O-])c1cc2c(cc1Br)-c1cc(Br)c([N+](=O)[O-])cc1S2(=O)=O	none
COc1ccc(C2C(C(=O)Nc3cccnc3)=C(C)Nc3ncnn32)cc1 (stereo not given)	none
Cc1nc2c(SCC(=O)Nc3ccc4c(c3)OCO4)nnc(-c3ccccc3)c2s1	none
COc1cc(/C=C2\C(=O)Nc3ccc(F)cc32)cc(OC)c1OC	none
O=C(O)c1cccc2c1NC(C(=O)O)C1CC=CC21 (stereo not given)	mHTT CaM bind 77.3
COc1ccc(Cl)cc1NC(=O)N1CCN(c2ccc(-c3ccco3)nn2)CC1	mHTT CaM bind 64.5
CC(C)n1cc2cc(C(=O)N3CCN(Cc4cccc(F)c4)CC3)sc2c1	mHTT CaM bind 71
COc1ccc2cc3cc(C(=O)N4CCC(C(N)=O)CC4)sc3nc2c1	none
COc1ccc(OC)c(CN2CCc3nc(N4CCC(C)CC4)ncc3C2)c1	mHTT CaM bind 52
O=C(Cn1nc2c(c1NC(=O)C1COc3ccccc3O1)CSC2)NCc1ccco1 (stereo not given)	mHTT CaM bind 94
O=C1C2C(C(=O)N1c1ccccc1F)C1C=CC2C12CC2 (stereo not given)	none
COc1ccc(NC(=O)c2csc(-c3ccc(C)n3C)n2)cc1	mHTT CaM bind 62.4
O=[N+]([O-])c1cc(Cl)ccc1NCCCNS(=O)(=O)c1ccccc1	mHTT CaM bind 53.0
Cc1cc(C(=O)Nc2ccccc2F)nc2cc(-c3cccs3)nn12	none
CC(=O)N1N=C(c2ccc([N+](=O)[O-])cc2)CC1c1ccccc1 (stereo not given)	none
Cc1cc(OC(=O)CC2CCCC2)c([N+](=O)[O-])c(=O)[nH]1	none
COc1cccc(C2CC(c3ccc(Cl)cc3)=NC3(CCN(C(C)=O)CC3)N2)c1O (stereo not given)	mHTT CaM bind 58
Cc1nc2c(C(=O)N3CCCCC3)cnn2c(C)c1Cc1ccccc1Br	none
COc1ccccc1/C=C/C=c1\sc2nc(=O)c(Cc3ccccc3)nn2c1=O	mHTT CaM bind 51
CCOc1ccc(N2C(=O)c3ccccc3NC2(C)C)cc1	none
CC(=O)N1c2ccccc2NC2=C(C(=O)CC(C)(C)C2)C1CC1CC=C(C)C1(C)C (stereo not given)	none
CC(=O)NCCc1csc(C2CCN(C(=O)c3ccc(F)cc3)CC2)n1	none
COc1ccc(CC(=O)Nc2ccc3c(c2)Cc2ccccc2-3)cc1OC	none
